Laboratory results published in PubChem BioAssay (NCI).
Compounds without any hit were thinned out: in the full panel of roughly 83,000, 20% have a hit.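 Plates (96-well) were seeded with cells, treated with compound at one concentration, and incubated for 48 hours before percent growth was determined.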 A number with no mark means an inactive call. Calls of active or inactive are those of the source. The calls were made as follows: active = growth percent below 10; inactive = the rest.

How the values were obtained:
Test in all cases: NCI-60 one-dose screen, 48 h (100 = growth as untreated, 0 = no growth, -100 = all killed)
Settings in all cases: 10 µM unless noted
[1] = tested on: T-47D breast
[2] = tested on: BT-549 breast
[3] = tested on: MDA-MB-435 melanoma
[4] = tested on: SW-620 colon
[5] = tested on: MCF7 breast
[6] = tested on: HCT-116 colon
[7] = tested on: HCC-2998 colon
[8] = tested on: KM12 colon

| Structure (SMILES) | growth [1] | growth [2] | growth [3] | growth [4] | growth [5] | growth [6] | growth [7] | growth [8] |
| --- | --- | --- | --- | --- | --- | --- | --- | --- |
| N[C@@H](Cc1ccccc1)[C@@H](O)C(=O)NCc1ccc(F)cc1 | 113% | 105% | 101% | 103% | 94.9% | 96.1% | 113% | 102% |
| Cc1cc(=O)oc2cc(OC(=O)N3CCN(C)CC3)ccc12 | 105% | 112% | 101% | 100% | 89.6% | 99.4% | 110% | 101% |
| c1ccc(CO[C@H]2CO[C@H]3[C@@H]2OC[C@@H]3Oc2ccc(Nc3ncnc4ccsc34)cc2)cc1 | 38.9% | 68.9% | 83.9% | 87.6% | 64.9% | 68.9% | 104% | 86.2% |
| CCCCC[C@H](O)C/C=C1/C(=O)C=C[C@@H]1C/C=C\CCCC(=O)OC | 69.3% | 35.3% | -9.31% (active) | 16.1% | 18.6% | 13% | 77.8% | 16.5% |
| CS(=O)(=O)N(c1cc(-c2ccc3ncnc(Nc4ccc(F)c(Cl)c4)c3c2)cnc1Cl)S(C)(=O)=O | -11% (active) | 22% | 43.8% | 46.3% | 12% | 45.1% | 45.1% | 67.1% |
| CCOC(=O)c1cn2ncnc(Oc3ccc(NC(=O)NCCN(C)C)c(Cl)c3)c2c1C | 45.8% | 77.8% | 46.1% | 31.5% | 61.6% | 36.4% | 80.2% | 93.3% |
| NCCCNc1nc2ccccc2c2c(=O)c3cccc(F)c3sc12 | 60.3% | 91.2% | 16.5% | -62.5% (active) | 19.9% | -72.5% (active) | -46% (active) | 4% (active) |
| COc1ccc(C(=O)COC(=O)[C@H](C[Se][Se]C[C@H](NC(=O)c2ccc(Br)cc2F)C(=O)OCC(=O)c2ccc(OC)cc2)NC(=O)c2ccc(Br)cc2F)cc1 | -33.1% (active) | -89.6% (active) | 3.85% (active) | -59.7% (active) | -57.3% (active) | -69.1% (active) | -64.1% (active) | -81.6% (active) |
| COc1cc(C2CC(c3cccc(Br)c3)=NN2C(C)=O)cc(OC)c1OC (configuration not stated) | 69.7% | -8.75% (active) | -51.2% (active) | 24.8% | 22.8% | 17.2% | -31% (active) | 16.9% |
| C=C1CC[C@@]2(C#N)[C@H]3[C@H](CC[C@@H]2C)[C@@H](C)C[C@@H](CC(C)(C)C#N)[C@H]13 | 21.5% | 50.4% | 35.9% | 49.9% | 21.1% | 14.5% | 37.3% | 35.7% |
| COc1ccc(-c2csc(NC(=O)N3CCN(c4cc5c(cc4F)c(=O)c(C(=O)O)cn5C4CC4)CC3)n2)cc1 | 5.11% (active) | -13.5% (active) | 3.67% (active) | 15.7% | 3.38% (active) | 5.37% (active) | 31% | 3.67% (active) |
| Nc1nc(-c2cccc3ccccc23)cc2ccccc12 | 43.7% | 39.2% | -64.8% (active) | 19.4% | 7.69% (active) | 10.8% | -5.78% (active) | 5.93% (active) |
| COc1cc(CNS(=O)(=O)c2ccc(C)cc2)ccc1OCc1cn(-c2ccccc2)nn1 | 66.5% | 88.1% | 99.9% | 98.9% | 92.7% | 85.1% | 117% | 99.4% |
| [O-][n+]1c2ccccc2[n+]([O-])c2c3ccccc3[nH]c21 | 2.23% (active) | 81.3% | 110% | 45.4% | 19.4% | 10.3% | 69.2% | 90.1% |
| NS(=O)(=O)c1ccc(-n2nc(C(=O)N/N=C\c3ccc(F)cc3)cc2-c2ccc(Br)cc2)cc1 | 69.7% | 86.1% | -1.32% (active) | 62.8% | 55.1% | 82.8% | 86.9% | 61.8% |
| Cc1ccc2sc3c(NCCN)nc4ccccc4c3c(=O)c2c1 | 65.6% | 88.1% | 46.2% | -61.9% (active) | 47.9% | 7.89% (active) | -33% (active) | 14.1% |
| CCCCNc1nc(NN2C(=O)c3cccc4cccc(c34)C2=O)nc(-n2cnc3ccccc32)n1 | 74.7% | 98.8% | 99.2% | 109% | 72.6% | 88.3% | 105% | 25.4% |

| Structure (SMILES) | growth [1] | growth [2] | growth [3] | growth [4] | growth [5] | growth [6] | growth [7] | growth [8] |
| --- | --- | --- | --- | --- | --- | --- | --- | --- |
| COc1cc2cc(Oc3ccc(NC(=O)Nc4ccc(Cl)c(C(F)(F)F)c4)cc3)c(C)nc2cc1OCCN1CCOCC1 | 22.6% | 48.6% | 15.5% | 15.1% | 4.87% (active) | 10.3% | 36.9% | 14.9% |
| Cc1ccc(-c2nc(N3CCN(C(=O)Nc4ccc(Cl)c(C(F)(F)F)c4)CC3)c3ccccc3n2)cc1 | 70.3% | 93.6% | 79.7% | 84.8% | 62% | 67.5% | 85.3% | 82.9% |
| Cc1cc(-c2cc(C)c(N)cc2C)c(C)cc1N | 90.4% | 92.3% | 6.88% (active) | 100% | 80.7% | 78.8% | 104% | 75.2% |
| BrCCCc1n(Cc2ccc3ccccc3c2)c2ccccc2[n+]1Cc1ccc2ccccc2c1 | -10.9% (active) | -73.5% (active) | -96.5% (active) | -81.5% (active) | -74.7% (active) | -89.7% (active) | -90.1% (active) | -89.7% (active) |
| CCOC(=O)c1c(C)nc2c(c1N)CC(=O)N2Cc1ccc(F)cc1 | 73.2% | 72.5% | 99.8% | 92.2% | 96.1% | 87.6% | 103% | 97.7% |
| C#Cc1cccc(NC(=O)c2ccc(NC(=O)C=C)cc2)c1 | 55.6% [8.25 µM] | 77% [8.25 µM] | 65.5% [8.25 µM] | 77.9% [8.25 µM] | 59% [8.25 µM] | 57.4% [8.25 µM] |  | 96.7% [8.25 µM] |
| COc1cc(/C=N/NC(=O)c2ccc(C)nc2)cc(OC)c1OC | 104% | 105% | 109% | 95.6% | 103% | 110% |  | 97.8% |
| Cc1ccccc1C(=O)NN | 102% | 106% | 111% | 113% | 102% | 108% |  | 112% |
| Cc1cc(C)c(-c2c(N)cc(Br)cc2Br)c(N)c1 | 54.6% | 69.6% | -25.8% (active) | 48.5% | 21.4% | 23.5% |  | 40.5% |
| Cc1ccc(C(C)C)cc1C(=O)C[n+]1ccccc1 | 88.7% | 95.8% | 101% | 106% | 87.1% | 79% |  | 101% |
| CC/C=C\C[C@@H]1C/C=C2/C(=O)C=C[C@H]2C/C=C\CCCC(=O)O1 | 10.3% | -55.7% (active) | -59.1% (active) | -65.1% (active) | -9.37% (active) | -93.5% (active) |  | -92.3% (active) |
| CCCCCCCCCCCCCCCCCCOc1ccc(CC(=O)OCC[N+]2(C)CCCCC2)cc1 | 92.6% | 112% |  | 96.2% | 91% | 57.7% | 97.4% |  |
| CNC(=O)c1cc(-n2ccc3cc(NC(=O)c4ccc(N5CCOCC5)c(C(F)(F)F)c4)ccc32)ccn1 | 25.8% | 43.8% | 76.4% | 75.9% | 60.6% | 38.7% |  | 17.7% |
| COc1cccc(-c2nc(-c3ccc(NS(=O)(=O)c4ccccc4)cc3)[nH]c2-c2ccnc(Br)c2)c1 | 14.2% | 51.3% |  | 34.3% | 9.68% (active) | 17% | 21.8% | 8.67% (active) |
| Cc1ccc(C(=O)NN2C(=O)CSC2c2cccc([N+](=O)[O-])c2)cn1 (configuration not stated) | 96.1% | 104% | 97% | 98.3% | 112% | 99.6% |  | 106% |
| O=C(CCOCCNC(=O)COc1ccc2c(c1)OCC(c1ccc(F)cc1)C2=O)NCCCC(O)(P(=O)(O)O)P(=O)(O)O (configuration not stated) | 101% | 105% | 102% | 101% | 89% | 101% |  | 100% |
